The record followed here is PubChem BioAssay (NCATS).

In experiment [1] the target is Arylsulfatase A (Homo sapiens) (UniProt P15289). As to the kind of experiment: qHTS screen for enhancers of Arylsulfatase A (ASA1): LOPAC Validation Assay (AID 720538). The conditions noted are these: outcome: dose series up to 57.5 µM. The procedure, abridged: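 Enhancer assay in patient-derived MLD fibroblasts carrying ASA-I179S: 48 h compound exposure at 37 C, then 14 h room-temperature pNCS turnover (0.5 mM final) in lysis buffer. Read by fluorescence at 525/598 nm after NaOH stop.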
A general note: qHTS replaces the single test concentration by a dilution series.

A short description of experiment [2]: qHTS for compounds that reverse cellular toxicity of Amyloid beta (A-beta) peptide in yeast: LOPAC Validation Assay (AID 720559). The procedure, abridged:
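Rescue of A-beta toxicity was scored as yeast growth by 600 nm absorbance after 48 hr at 30 C with compound. Normalization used DMSO (negative) and equimolar ferric chloride plus clioquinol (positive).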

Experiment [3] in a line: qHTS for Activators of Parkin Expression: LOPAC Validation Assay (NLuc Reporter) (AID 720572). The method in brief: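 Cells harboring the Parkin-promoter coincidence reporter were treated for 24 h at seven concentrations. NLuc output was measured sequentially after the FLuc channel and scaled between DMSO and positive control values.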
A short description of experiment [4]: qHTS assay for small molecule agonists of the antioxidant response element (ARE) signaling pathway (AID 651741; active means well fitted activation curve with a large enough effect in the signal ratio; the % refers to the signal ratio; further: potency means the concentration at half of the fitted maximal effect). The procedure, abridged:
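Beta-lactamase reporter expression driven by the antioxidant response element in HepG2 cells was detected by fluorescence with LiveBLAzer B/G FRET substrate (2 h, room temperature) following 16 h compound treatment at 37 C.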

Experiment [5] can be described thus: qHTS assay for small molecule activators of the nuclear factor-kappa B (NF-kB) signaling pathway (AID 651749; active means well fitted activation curve with a large enough effect in the signal ratio; the % refers to the signal ratio; further: series mostly up to about 77 µM). The conditions noted are these: NF-kB-bla ME-180 cells, beta-lactamase FRET ratio, 16 h; active compounds read high. The procedure, abridged:
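Beta-lactamase reporter expression, controlled by NF-kB response elements in ME-180 cells, was quantified fluorometrically via FRET disruption; cells at 2,000/well had been incubated with 23 nL test compound for 16 hr.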

In experiment [6] the target is Peroxisome proliferator-activated receptor alpha (Homo sapiens) (UniProt Q07869). Description: qHTS assay for small molecule agonists of the peroxisome proliferator-activated receptor alpha (PPARalpha) signaling pathway (AID 651778). Conditions: PathHunter PPARalpha complementation, chemiluminescence, 6 h; active compounds read high. The method in brief: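 Cells plated at 2,000/well and held overnight at 37 C, 5% CO2, then compound added by pin tool for 6 hr; after PathHunter detection reagent and 60 min at room temperature, chemiluminescence from enzyme complementation was read.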

For experiment [7], the target named is Tyrosine-protein kinase Yes (Homo sapiens) (UniProt P07947). Description: qHTS for small molecule inhibitors of Yes1 kinase: Primary Screen (AID 686947). Further: nearly all actives have a fitted effect of over 60% in size. The procedure, abridged: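 In this qHTS format, inhibition is expressed relative to DMSO controls with enzyme (maximum) and without enzyme (minimum). The 60 min room-temperature reaction uses 0.1 mM ATP, with ADP detected by luminescence.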

A short description of experiment [8]: qHTS for small molecule inhibitors of Yes1 kinase: Counter Assay (AID 686950).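 Further: no kinase present so only ADP-Glo detection of a fixed ADP amount is tested; luminescence from ADP-Glo reporting ADP in a fixed ATP and ADP mixture; series mostly up to about 77 µM.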 The procedure, abridged:
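Measuring interference with ADP-Glo, the assay ran 60 min at room temperature on an ATP/ADP mix lacking enzyme. Values were normalized to ATP-plus-ADP (maximum) and ATP-only (minimum) DMSO controls.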

A short description of experiment [9]: qHTS assay for small molecule activators of the p53 signaling pathway (AID 651743; active means well fitted activation curve with a large enough effect in the signal ratio, not every such curve was filed as active; the % refers to the signal ratio; further: potency means the concentration at half of the fitted maximal effect; on activation: series mostly up to about 92 µM). Conditions: HCT-116 p53RE-bla, beta-lactamase FRET ratio, 16 h; activation: active compounds read high. The procedure, abridged:
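Here HCT-116 cells with an integrated p53-responsive beta-lactamase gene were incubated with compounds (16 hours, 37 C) after a 5-hour plating period; beta-lactamase activity was detected as fluorescence intensity via B/G FRET substrate.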

For experiment [10], the target named is Tumor necrosis factor (Homo sapiens) (UniProt P01375). As to the kind of experiment: qHTS assay to identify small molecules that stimulate Tumor Necrosis Factor-alpha (TNF-alpha) secretion (AID 651757; active means well fitted curve in the direction sought with a large enough effect in the signal ratio; the % refers to the signal ratio). The method in brief:
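THP-1 cells, 3000/well; compound 17 hrs, 37 C; add cryptate/XL665 anti-TNF-alpha antibody pair; 3 hr RT; TR-FRET (HTRF) read of secreted TNF-alpha. Quantitative HTS format.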

Experiment [11] in a line: qHTS assay to identify small molecules that stimulate interleukin-8 (IL-8) secretion (AID 651758; active means well fitted activation curve with a large enough effect in the signal ratio; the % refers to the signal ratio). The procedure, abridged: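 Quantitative HTS in THP-1 monocytic cells at 2000 cells per well, with 16 hrs compound incubation at 37 C. IL-8 in the medium was then quantified by HTRF immunoassay, read after 1-3 hrs at room temperature.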

Several values for one entry are separate records, joined by “and”; a condition that tells them apart may be missing. Equal entries are not always repeated. Values without a mark were called inactive. Results filed as inconclusive are left out. A call without a number means that no potency is given here. Activity calls are given as the source filed them. Unless noted, the call rests on the fitted dose curve; in most records, active means well fitted curve in the direction sought with a large enough effect; inconclusive means small, poorly fitted or top-dose-only effect, or another doubt; inactive means no such curve, though single readings can be large; an effect the other way counts as inactive or inconclusive.

Chain of Arylsulfatase A (Homo sapiens) (P15289 whole entry, looked up): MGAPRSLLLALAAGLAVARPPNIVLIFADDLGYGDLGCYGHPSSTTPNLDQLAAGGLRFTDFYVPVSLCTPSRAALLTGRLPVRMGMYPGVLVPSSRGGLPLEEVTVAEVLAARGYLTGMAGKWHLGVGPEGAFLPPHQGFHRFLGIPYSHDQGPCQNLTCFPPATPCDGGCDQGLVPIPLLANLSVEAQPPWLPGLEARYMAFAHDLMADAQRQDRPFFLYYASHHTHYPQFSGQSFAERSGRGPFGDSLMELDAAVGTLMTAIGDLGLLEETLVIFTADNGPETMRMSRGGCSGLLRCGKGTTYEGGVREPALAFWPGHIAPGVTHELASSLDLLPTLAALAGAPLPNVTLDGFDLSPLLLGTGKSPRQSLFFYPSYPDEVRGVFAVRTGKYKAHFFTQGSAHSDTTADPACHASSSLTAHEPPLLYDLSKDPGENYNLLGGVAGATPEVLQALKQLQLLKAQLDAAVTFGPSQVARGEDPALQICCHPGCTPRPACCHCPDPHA
Chain of Peroxisome proliferator-activated receptor alpha (Homo sapiens) (Q07869 whole entry, looked up): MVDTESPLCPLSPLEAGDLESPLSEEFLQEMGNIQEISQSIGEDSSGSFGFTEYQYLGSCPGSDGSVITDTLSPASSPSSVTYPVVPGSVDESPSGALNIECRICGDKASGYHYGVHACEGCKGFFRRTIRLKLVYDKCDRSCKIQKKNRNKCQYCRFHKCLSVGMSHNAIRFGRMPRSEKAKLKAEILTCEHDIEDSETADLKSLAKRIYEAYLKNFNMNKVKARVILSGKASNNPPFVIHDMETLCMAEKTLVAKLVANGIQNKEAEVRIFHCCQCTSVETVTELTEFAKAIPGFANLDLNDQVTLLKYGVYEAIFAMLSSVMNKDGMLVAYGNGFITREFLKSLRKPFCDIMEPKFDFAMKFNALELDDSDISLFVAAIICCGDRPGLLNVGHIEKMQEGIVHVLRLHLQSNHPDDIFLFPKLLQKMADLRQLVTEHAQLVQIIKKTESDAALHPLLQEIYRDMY
Chain of Tyrosine-protein kinase Yes (Homo sapiens) (P07947 whole entry, looked up): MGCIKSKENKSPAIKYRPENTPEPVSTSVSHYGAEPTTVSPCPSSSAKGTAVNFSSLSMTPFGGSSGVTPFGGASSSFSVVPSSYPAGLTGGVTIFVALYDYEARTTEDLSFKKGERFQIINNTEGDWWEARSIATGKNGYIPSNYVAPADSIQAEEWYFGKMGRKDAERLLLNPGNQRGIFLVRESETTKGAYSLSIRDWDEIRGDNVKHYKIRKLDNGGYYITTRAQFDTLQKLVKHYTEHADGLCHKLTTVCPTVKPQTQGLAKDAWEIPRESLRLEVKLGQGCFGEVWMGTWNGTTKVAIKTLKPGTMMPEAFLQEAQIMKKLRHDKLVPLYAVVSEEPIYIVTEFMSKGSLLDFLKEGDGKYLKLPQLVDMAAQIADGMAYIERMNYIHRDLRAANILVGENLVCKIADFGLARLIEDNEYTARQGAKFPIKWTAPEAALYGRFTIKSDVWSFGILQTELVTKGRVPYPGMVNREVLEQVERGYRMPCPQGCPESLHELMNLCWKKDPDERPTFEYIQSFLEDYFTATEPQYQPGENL
Chain of Tumor necrosis factor (Homo sapiens) (P01375 whole entry, looked up): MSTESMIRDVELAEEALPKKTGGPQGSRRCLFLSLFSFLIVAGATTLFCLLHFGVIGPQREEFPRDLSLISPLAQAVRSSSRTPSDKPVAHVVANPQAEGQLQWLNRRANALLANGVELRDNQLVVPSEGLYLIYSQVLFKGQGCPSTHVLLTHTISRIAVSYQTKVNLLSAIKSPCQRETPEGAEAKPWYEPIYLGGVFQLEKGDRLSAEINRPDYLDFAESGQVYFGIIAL

As to `Cc1cn[nH]c1`, the result in experiment [1] and in [2] was inactive. Moreover, in experiment [3], the Potency result was “inactive”.
As to `c1ccc([C@H]2CN3CCSC3=N2)cc1`, the result in experiment [1] and in [2] was inactive. The Potency result in [3] was “inactive”.
Turning to `CC(C[N+](C)(C)C)OC(N)=O` (stereo not drawn), the result in [1] and in experiment [2] was inactive. Moreover, the Potency result in experiment [3] was “inactive”.
Consider `CNC[C@H](O)c1cccc(O)c1`, for which the Potency result in [4] and in [3] was “inactive” throughout. In experiment [5], the activation is -0.433%. Further, in experiment [6], the max response was -0.749%. Further, the outcome in experiment [1] and in [2] was inactive.
Regarding `N=c1nc(N2CCCCC2)cc(N)n1O`, the outcome in [1] and in [2] was inactive. The Potency result in [3] is “inactive”.
On to `Nc1ccc(S(=O)(=O)Nc2ccnn2-c2ccccc2)cc1`, for which the outcome in experiment [1] and in experiment [2] was inactive. Also, in experiment [3], the Potency result was “inactive”.
With `Nc1nc2c(ncn2COCCO)c(=O)[nH]1`, the outcome in experiment [1] and in experiment [2] was inactive.
As to `Cc1ccccc1C(C(=O)NC1CCCC1)N(C(=O)Cn1cnc2ccccc21)c1cccc(F)c1` (stereo not drawn), the Potency result in experiment [7] was “inactive”. The outcome in experiment [8] was inactive.
`C1COC(NC(C2CC2)C2CC2)=N1`: in experiment [2], the molecule was called inactive. Besides, the Potency entry in experiment [3] was “inactive”.
Consider `Clc1cccc(Cl)c1NC1=NCCN1`, for which the outcome in experiment [2] was inactive. Moreover, in experiment [3], the Potency result was “inactive”.
As to `CC(C)NCC(O)COc1ccc(COCCOC(C)C)cc1` (stereo not drawn), in experiment [1], the outcome is “inactive; inhibitor; fitted 0.3793 uM”. For the same molecule, the result in experiment [2] was inactive. Moreover, the Potency result in experiment [3] was “inactive”.
Consider `OC(CCN1CCCCC1)(c1ccccc1)C1CC2C=CC1C2` (stereo not drawn), for which the result in experiment [1] and in experiment [2] was inactive. Also, the Potency result in experiment [3] was “inactive”.
As to `CN1CCN(CCCN2c3ccccc3Sc3ccc(C(F)(F)F)cc32)CC1`, the result in experiment [1] and in experiment [2] was inactive. In experiment [3], the Potency result was “inactive”.
Consider `NNCCc1ccccc1`, for which the result in experiment [1] and in experiment [2] was inactive. The Potency result in experiment [3] was “inactive”.
Consider `CCN(CC)CCCC(C)Nc1ccnc2cc(Cl)ccc12` (stereo not drawn), for which the outcome in [1] and in experiment [2] was inactive. In addition, in [3], the Potency entry was “inactive”.
With `Cn1cnc([N+](=O)[O-])c1Sc1ncnc2nc[nH]c12`, the Potency was 27.3 µM (active) and 37.6 µM (active) in experiment [4]; 25.1 µM (active) and 28.2 µM (active) in experiment [9]. In addition, the activation in [5] was -1.21% and -0.92%. Further, in experiment [6], the max response is -2.81% and -2.18%. Also, the molecule was called inactive in [2]. Besides, the Potency entry in experiment [3] was “inactive”.
`Cc1ccc(N(CC2=NCCN2)c2cccc(O)c2)cc1`: in [2], the result was inactive. Moreover, the Potency entry in experiment [3] was “inactive”.
Regarding `NCCCC(N)(C(=O)O)C(F)F` (stereo not drawn), the outcome in [1] and in experiment [2] was inactive. The Potency result in [3] is “inactive”.
With `Cc1ccccc1C(OCCN(C)C)c1ccccc1` (stereo not drawn), the Potency result in experiment [4] and in experiment [3] was “inactive” throughout. Moreover, the results for the activation in experiment [9] and in experiment [5] were -4.64% and 2.9%, respectively. For the same molecule, the max response in [6] was -4.12%. For the same molecule, the outcome in [1] and in experiment [2] was inactive.
Regarding `CCCC(CCC)C(=O)O`, the Potency result in experiment [4] was “inactive”. The activation in experiment [5] is 0.312% and -3.31% and -0.945%. Further, the molecule was called inactive in experiment [10], in experiment [11], in experiment [1] and in [2].
In the case of `Cc1cnc(NC(=O)C2=C(O)c3ccccc3S(=O)(=O)N2C)s1`, the outcome in [1] and in experiment [2] was inactive.
Consider `CCOC(=O)C1=C[C@]2(CC)CCCN3CCc4c(n1c1ccccc41)[C@@H]32`, for which the result in experiment [1] and in experiment [2] was inactive. Moreover, the Potency result in [3] is “inactive”.
